Experimental data taken from PubChem BioAssay (EPA / NIEHS).
Inconclusive results are not listed. Active and inactive are the calls of the source. The calls were made as follows: active = hit-call score of the fitted dose curve at least 0.9, where 1 is the maximum; inconclusive = response in the unintended direction; inactive = score below 0.9.

Target: Oxysterols receptor LXR-beta (Homo sapiens) (UniProt P55055)
Assay: ATG_LXRb_TRANS: Attagene TRANS-FACTORIAL HepG2 Assay for human Liver X Receptor beta (LXRb) (AID 2282981)
Details: HepG2 Attagene TRANS GAL4-LXRb reporter, mRNA
Outline: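 Multiplexed reporter assay, HepG2, 24 h dosing. Fluorescence of labelled RT-PCR products after capillary electrophoresis gives transcript level; positive fitting direction relative to DMSO.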

Chain of Oxysterols receptor LXR-beta (Homo sapiens) (P55055 whole entry, looked up): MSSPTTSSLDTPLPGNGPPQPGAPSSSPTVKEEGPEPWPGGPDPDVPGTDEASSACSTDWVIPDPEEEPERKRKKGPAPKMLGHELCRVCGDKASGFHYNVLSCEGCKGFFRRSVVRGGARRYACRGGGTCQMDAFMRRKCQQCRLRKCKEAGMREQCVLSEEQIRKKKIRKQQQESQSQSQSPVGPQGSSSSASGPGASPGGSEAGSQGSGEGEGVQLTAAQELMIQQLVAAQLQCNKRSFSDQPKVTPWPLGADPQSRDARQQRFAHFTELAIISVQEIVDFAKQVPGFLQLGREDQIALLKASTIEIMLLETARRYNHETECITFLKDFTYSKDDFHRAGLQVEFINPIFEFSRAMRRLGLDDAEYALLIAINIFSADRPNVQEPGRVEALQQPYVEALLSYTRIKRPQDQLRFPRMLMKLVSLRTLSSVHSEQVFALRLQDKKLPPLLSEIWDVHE

| SMILES | outcome |
| --- | --- |
| O=P(O)(O)CN(CP(=O)(O)O)CP(=O)(O)O | inactive |
| CC(C)(c1ccc(OCC2CO2)cc1)c1ccc(OCC2CO2)cc1 (centres undefined) | inactive |
| CNC | inactive |
| OCC(O)CCl (centres undefined) | inactive |
| Nc1cccc2ccccc12 | inactive |
| ClCc1ccccn1 | inactive |
| CC(C)OC(=O)Nc1ccccc1 | inactive |
| NNC(=S)NN | inactive |
| CCOP(=O)(CN(CCO)CCO)OCC | inactive |
| Cl/C=C/Cl | inactive |
| NC(=S)Nc1ccccc1 | inactive |
| C[C@]12CC[C@H](O)CC1=CC[C@@H]1[C@@H]2CC[C@]2(C)C(=O)CC[C@@H]12 | inactive |
| Nc1ncc([N+](=O)[O-])s1 | inactive |
| Cc1ccccc1N | inactive |
| CC(C)c1cccc(C(C)C)c1O | inactive |
| Cc1ccc2ccccc2c1C | inactive |
| Nc1cccc(Cl)c1 | inactive |
| CNC(=O)O/N=C/C(C)(C)S(C)=O (centres undefined) | inactive |
| COP(=S)(OC)Oc1c(Cl)cc(C)cc1Cl | inactive |
| O=C(NCO)NCO | inactive |

Target: Hepatocyte nuclear factor 4-alpha (Homo sapiens) (UniProt P41235)
Assay: ATG_HNF4a_TRANS: Attagene TRANS-FACTORIAL HepG2 Assay for human Hepatocyte Nuclear Factor 4 alpha (HNF4a) (AID 2282982)
Details: HepG2 HNF4a transactivation reporter, mRNA readout
Outline: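 Endpoint reflects transcriptional activation of a GAL4-UAS reporter by an HNF4a-GAL4 chimera in transfected HepG2 cells, 24 h post-dosing. Fluorescence from RT-PCR products separated by capillary electrophoresis; DMSO baseline.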

Chain of Hepatocyte nuclear factor 4-alpha (Homo sapiens) (P41235 whole entry, looked up): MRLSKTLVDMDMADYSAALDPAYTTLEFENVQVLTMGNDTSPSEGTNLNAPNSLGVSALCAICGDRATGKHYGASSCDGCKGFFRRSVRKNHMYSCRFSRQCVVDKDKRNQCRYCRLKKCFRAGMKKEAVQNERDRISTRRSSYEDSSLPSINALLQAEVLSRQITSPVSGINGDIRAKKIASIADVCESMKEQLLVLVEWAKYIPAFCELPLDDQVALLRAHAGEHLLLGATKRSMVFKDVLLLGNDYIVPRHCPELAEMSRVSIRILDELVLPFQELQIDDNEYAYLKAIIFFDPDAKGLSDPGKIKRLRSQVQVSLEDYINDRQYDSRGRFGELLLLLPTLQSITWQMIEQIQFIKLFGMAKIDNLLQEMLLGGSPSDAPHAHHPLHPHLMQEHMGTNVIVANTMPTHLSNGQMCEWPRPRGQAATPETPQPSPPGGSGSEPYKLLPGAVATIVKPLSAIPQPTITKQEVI

| SMILES | outcome |
| --- | --- |
| CCOC(=O)/C=C(C)/C=C/C[C@@H](C)CCCC(C)C | inactive |
| COc1cc2c(cc1OC)[C@@]13CCN4CC5=CCO[C@H]6CC(=O)N2[C@H]1[C@H]6[C@H]5C[C@H]43 | inactive |
| O=Cc1cccc(Oc2ccccc2)c1 | inactive |
| CCCCCCCCC(=O)NCc1ccc(O)c(OC)c1 | inactive |
| Cc1cc(Cl)ccc1O[C@H](C)C(=O)O | inactive |
| CCCCC(CC)CO[N+](=O)[O-] (centres undefined) | inactive |
| COc1cc(OC)nc(NC(=O)NS(=O)(=O)c2ncccc2C(=O)N(C)C)n1 | inactive |

Test system: not listed separately
Assay: ATG_M_06_TRANS: Attagene TRANS-FACTORIAL HepG2 Assay for M06 Transcription Factor (Internal Marker) (AID 2282983)
Details: HepG2 Attagene TRANS M06 internal marker reporter
Outline: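 Background control endpoint: reporter mRNA from transiently transfected HepG2 after 24 h dosing, detected by RT-PCR with capillary electrophoresis fluorescence. Analysed for gain versus DMSO.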

| SMILES | outcome |
| --- | --- |
| Clc1nc(Cl)nc(Cl)n1 | inactive |
| O=CC=O | inactive |
| OCC(O)CCl (centres undefined) | inactive |
| CCOC(=O)/C=C(C)/C=C/C[C@@H](C)CCCC(C)C | inactive |
| ClCc1ccccn1 | inactive |
| CC(C)OC(=O)Nc1ccccc1 | inactive |
| NNC(=S)NN | inactive |
| CCOP(=O)(CN(CCO)CCO)OCC | inactive |
| Cl/C=C/Cl | inactive |
| COc1cccc(C=O)c1 | inactive |
| NC(=S)Nc1ccccc1 | inactive |
| O=Cc1cccc(Oc2ccccc2)c1 | inactive |
| C[C@]12CC[C@H](O)CC1=CC[C@@H]1[C@@H]2CC[C@]2(C)C(=O)CC[C@@H]12 | inactive |
| Nc1ncc([N+](=O)[O-])s1 | inactive |
| CCCCCCCCC(=O)NCc1ccc(O)c(OC)c1 | inactive |
| Cn1sc(Cl)cc1=O | inactive |
| CC(C)(C)c1cc(O)ccc1O | inactive |
| CC(C)c1cccc(C(C)C)c1O | inactive |
| C[C@@H](Oc1ccc(Cl)cc1Cl)C(=O)O | inactive |
| ClC1=C(Cl)[C@]2(Cl)[C@H]3[C@H]([C@H]4C=C[C@H]3C4)[C@@]1(Cl)C2(Cl)Cl | inactive |
| O=C(CCl)CCl | inactive |
| Cc1cc(Cl)ccc1O[C@H](C)C(=O)O | inactive |
| CCCCC(CC)CO[N+](=O)[O-] (centres undefined) | inactive |
| CNC(=O)O/N=C/C(C)(C)S(C)=O (centres undefined) | inactive |
| COc1cc(OC)nc(NC(=O)NS(=O)(=O)c2ncccc2C(=O)N(C)C)n1 | inactive |
| C=C(C)C(=O)[O][Sn]([CH2]CCC)([CH2]CCC)[CH2]CCC | inactive |
| O=C(NCO)NCO | inactive |
